Growth data for 32 molecules are collected here from PubChem BioAssay (NCI).

What all share (assay): NCI-60 one-dose screen, 48 h (100 = growth as untreated, 0 = no growth, -100 = all killed)
Settings in all cases: 10 µM unless noted

For assay [1], the system named is SK-MEL-2 melanoma.
Assay [2] has as its system EKVX NSCLC.
The subject of assay [3] is UO-31 renal.
Assay [4] relates to TK-10 renal.
For assay [5], the system named is ACHN renal.
In assay [6] the test system is CAKI-1 renal.
In assay [7] the test system is A498 renal.
For assay [8], the system named is CCRF-CEM leukemia.
Assay [9] deals with MOLT-4 leukemia.
Assay [10] relates to SN12C renal.

About 83,000 compounds went through this panel and 20% of them were active in at least one assay; those are over-represented in the sample as a whole.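 Plates (96-well) were seeded with cells, treated with compound at one concentration, and incubated for 48 hours before percent growth was determined.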 Unmarked numbers belong to inactive results. Active and inactive are the calls of the source. How the source made its calls: active means growth percent below 10; inactive means the rest.

On to `Cc1cccc2c1NC(=O)[C@@]21[C@H](C(=O)c2ccccc2)[C@]2(C(=O)Nc3ccccc32)[C@H]2CCCN21`, for which the growth in assay [1] is 18.1% [100 µM]; in assay [2] it was 30.6% [100 µM]; in [3] it was 30.5% [100 µM]; in assay [4], 39% [100 µM]; in assay [5], 5.91% [100 µM] (active); in [6] it was 11.6% [100 µM]. In addition, the growth is 39.8% [100 µM] in assay [7], 5.86% [100 µM] (active) in assay [8] and 12.3% [100 µM] in assay [9].

In the case of `COc1cccc(-c2nn(-c3ccccc3)cc2-c2ccnc(NCCNS(=O)(=O)c3ccc(C(F)(F)F)cc3)c2)c1`, the growth is -11.3% (active) in [1]; 29.4% in assay [2]; 11.7% in assay [3]; 27.3% in assay [4]; 8.66% (active) in [5]; 16.8% in assay [6]. The growth was 4.35% (active) in assay [7], 8.23% (active) in assay [8] and -16.7% (active) in assay [9].

In the case of `Cc1ccc2[nH]cc(-c3nc(-c4cn(C)c5ncccc45)cs3)c2c1`, the growth in assay [1] is 89.4%; in assay [2], 59.5%; in [10], 87.8%; in assay [4], 95%; in [5], 79.6%; in assay [6], 77.9%. In addition, the results for the growth in assay [7], in [8] and in assay [9] were 72.2%, 58.5% and 53.3%, respectively.

For `Cc1cc(N=O)cc(C(C)(C)C)c1O`, the growth in assay [1] is 85.2%; in [2], 95.4%; in assay [3], 92.3%; in assay [4], 94.1%; in assay [5], 108%; in assay [6], 86.1%. The growth was 74.3% in assay [7], 82.5% in [8] and 94.2% in [9].

Take `O=C(/C(=C(\C(=O)c1ccccc1)c1ccccc1)c1ccccc1)c1ccccc1`: the growth in assay [1] was 81.5%; in [2] it was 40.5%; in assay [3] it was 63.3%; in assay [4], 86.8%; in [5] it was 39.5%; in [6], 57.8%. For the same molecule, the growth in [7] was 79.9%; in assay [8] it was 16.2%; in [9], -7.63% (active).

Consider `O=C(N/N=C\c1ccccc1O)C1CC1`, for which the growth in assay [1] was 103%; in [2], 109%; in [3] it was 71%; in assay [4], 118%; in assay [5] it was 108%; in [6], 115%. The growth in [7] is 113%; in assay [8] it was 83.7%; in assay [9], 101%.

Turning to `COc1cc(-c2cc(-c3nc4ccccc4[nH]3)[nH]n2)cc(OC)c1OC`, the growth in assay [1] was 47.4%; in assay [10], 65.8%; in [3], 39.8%; in [4], 70.3%; in assay [5], 39.3%; in [6], 38.8%. In [7], the growth was 17.2%.

Turning to `COc1ccc(/C=C2\N=C(c3ccccc3)N(c3cc(OC)c(OC)cc3C(=O)N3N=C(C)CC3=O)C2=O)cc1`, the growth in assay [1] is 91.1%; in assay [10], 93.7%; in [3], 68.9%; in assay [4], 113%; in [5], 93.2%; in [6], 92.3%. Further, the growth was 50.8% in assay [7] and 57.9% in [9].

Regarding `COc1ccc(-c2n/c(=C\c3c(O)[nH]c4ccc(OC)cc34)cc3c2=Nc2ccccc2-3)cc1`, the growth in assay [1] is 96.6%; in assay [10] it was 89.4%; in [3], 73.6%; in assay [4], -10.8% (active); in assay [5], 102%; in assay [6], 103%. Moreover, the growth in [7] was 87.2%; in assay [9], -35.4% (active).

For the molecule `COc1ccc(NC(=O)c2ccc3c(c2)nc(-c2cc4ccccc4[nH]c2=O)n3-c2cc(C(C)(C)C)[nH]n2)cc1`, the growth in assay [1] is 99.7%; in assay [10], 93.2%; in assay [3] it was 86.3%; in assay [4], 107%; in [5], 97.1%; in [6] it was 97.2%. Besides, the growth in [7] is 85.8%; in [9] it was 63.1%.

As to `COc1cc(-c2cc(-c3nc4cc(Cl)c(Cl)cc4[nH]3)[nH]n2)cc(OC)c1OC`, the growth in assay [1] was 86.5%; in assay [10], 69.7%; in assay [3] it was 43.2%; in assay [4], 107%; in [5], 46.8%; in assay [6], 84.6%. For the same molecule, the growth in [7] was 67.4%.

For `CCc1ccc(-c2ccc(Nc3ccccc3)nn2)cc1S(N)(=O)=O`, the growth in assay [1] was 78.9%; in assay [10], 88.6%; in assay [3] it was 101%; in [4], 116%; in assay [5], 77%; in [6], 92.6%. Further, the growth in assay [7] was 72.2%.

Take `Nc1c(C(=O)Nc2cccc(Br)c2)sc2nc3c(cc12)C(=O)CCC3`: the growth in [1] is 30.8%; in [10], 45.2%; in [3], 56.9%; in assay [4], 69%; in [5], 58.8%; in assay [6], 64%. Further, the growth in assay [7] was -3.99% (active).

As for `COc1ccc2nc(-c3c(-c4ccccc4)nc4ncccn34)[nH]c2c1`, the growth in assay [1] was 113%; in [10], 104%; in [3], 108%; in [4], 109%; in [5], 90.4%; in assay [6], 103%. Besides, in assay [7], the growth is 86.6%.

For `NCCn1cc(-c2nc(-c3c[nH]c4ncccc34)cs2)c2ccccc21`, the growth in assay [1] is 103%; in assay [2] it was 53.6%; in assay [3], 51.3%; in [4], 148%; in assay [5], 82.9%; in assay [7], 88.2%. Moreover, the figures for the growth in assay [8] and in [9] were 88.5% and 96.4%, respectively.

Turning to `COc1cc(C(=O)/C=C/c2cc(-c3ccc4c(c3)OCO4)n[nH]2)cc(OC)c1OC`, the growth is 84.7% in [1]; 25.7% in assay [10]; 39.4% in assay [3]; 67% in [4]; 42.7% in assay [5]; 66.3% in assay [6]. Besides, the growth in assay [7] was 4.49% (active).

Regarding `O=c1c(CNc2ccc(S(=O)(=O)Nc3nccs3)cc2)coc2ccccc12`, the growth in assay [1] was 98.1%; in assay [10] it was 99.1%; in assay [3] it was 82.2%; in [4], 103%; in [5], 94.2%; in assay [6], 98.5%. Besides, in assay [7], the growth is 112%.

On to `OCC12CCCC(CO)(COC1)C2O` (configuration not stated), for which the growth was 117% in [1]; 101% in [10]; 91.1% in assay [3]; 113% in assay [4]; 103% in [5]; 97.9% in [7]. Also, the values for the growth in assay [8] and in [9] were -57.2% (active) and 126%, respectively.

Consider `COc1ccc2c(c1)C/C(=C\c1cc(-c3cc(OC)c(OC)c(OC)c3)n[nH]1)C2=O`, for which the growth in assay [1] is 94.7%; in assay [10] it was 92.8%; in [3], 76.6%; in assay [4] it was 111%; in [5], 81.7%; in [6], 84.3%. Besides, in assay [7], the growth was 87.4%.

For the molecule `c1ccc2[nH]c(-c3cc(-c4ccc5c(c4)OCO5)n[nH]3)nc2c1`, the growth is 41% in assay [1]; 62.9% in [10]; 66.7% in assay [3]; 86% in assay [4]; 45.6% in [5]; 55.1% in assay [6]. Moreover, in assay [7], the growth is 71.8%.

With `COc1ccc(-c2nc3ncccn3c2-c2nc3ccc(Br)cc3[nH]2)cc1`, the growth in assay [1] was 83.5%; in [10] it was 89%; in [3], 84.4%; in assay [4], 101%; in assay [5], 88.6%; in assay [6], 93.7%. For the same molecule, the growth in [7] was 75.5%.

Turning to `CN1CCN(c2nc(-c3cccc4ccccc34)nc3sc4c(c23)CCCCCC4)CC1`, the growth in assay [1] was 106%; in assay [10], 75.9%; in [3] it was 46%; in assay [4], 113%; in assay [5] it was 82.7%; in assay [7], 94.2%. For the same molecule, the growth in [8] is 75.2%; in [9], 74%.

With `COc1ccc(C(=O)c2cc(OC)c(OC)c(OC)c2)cc1/C=C/C(=O)c1cc(OC)c(OC)c(OC)c1`, the growth in assay [1] is 116%; in [10], 96.2%; in [3], 66.2%; in assay [4] it was 140%; in [5], 89.3%; in assay [7] it was 96.2%. Besides, the growth in [8] was 60.5%; in assay [9], 88.3%.

Regarding `CC(C)(C)c1cc(-n2c(-c3ccc(Cl)cc3)nc3cc(C(=O)Nc4ccc(Cl)cc4)ccc32)n[nH]1`, the growth in [1] is 75.8%; in [10], 66.9%; in assay [3] it was 28.5%; in [4], 50.8%; in assay [5], 38.4%; in assay [6] it was 32%. Besides, the growth was 48% in assay [7] and 62.5% in [8].

Regarding `COc1cc(-c2cc(-c3nc4ccc(F)cc4[nH]3)[nH]n2)cc(OC)c1OC`, the growth in [1] is 17.5%; in [10] it was 33.8%; in assay [3], 26.1%; in [4], 63.7%; in assay [5], 19.6%; in [6], 28.4%. Also, the growth in assay [7] was 8.73% (active).

Consider `COc1cccc(NC(=O)c2sc3nc4c(cc3c2N)C(=O)CCC4)c1`, for which the growth in assay [1] is 25.3%; in assay [10] it was 35.3%; in assay [3], 52.3%; in [4] it was 84.2%; in [5], 42.5%; in assay [6], 55.2%. Besides, in assay [7], the growth is -3.03% (active).

As for `C/C(=N/NC(N)=S)C(=O)O`, the growth in assay [1] is 118%; in assay [10], 80.6%; in [3], 73.6%; in assay [4] it was 119%; in assay [5], 91.7%; in [7], 110%.

On to `Fc1ccc2nc(-c3cc(-c4ccc5c(c4)OCO5)n[nH]3)[nH]c2c1`, for which the growth in assay [1] was 42.7%; in [10], 65.2%; in assay [3], 73.4%; in [4], 75.9%; in assay [5], 49%; in [6] it was 41%. Moreover, the growth in assay [7] is 71.7%.

Take `Cc1ccc(Nc2c(C(N)=O)cnc3ccc(S(=O)(=O)Nc4cc(C)on4)cc23)cc1`: the growth in [1] is 109%; in assay [10], 97.9%; in assay [3], 78.2%; in [4], 118%; in assay [5] it was 89.2%; in [7], 88.8%. Also, the growth in [8] is 100%; in assay [9], 101%.

Consider `Cc1nn(-c2ccc(Br)cc2)c2nc3[nH]c(=O)[nH]c(=O)c3nc12`, for which the growth was 111% in [1]; 109% in assay [10]; 94.2% in [3]; 144% in [4]; 106% in [5]; 92.2% in [6]. Also, the growth was 84.3% in [7], 118% in assay [8] and 116% in assay [9].

Regarding `COc1ccc2c(c1)C/C(=C\c1cc(-c3ccc4c(c3)OCO4)n[nH]1)C2=O`, the growth in assay [1] is 128%; in assay [10], 95.2%; in [3] it was 75.1%; in assay [4] it was 162%; in assay [5], 82.8%; in assay [6] it was 90.3%. In [7], the growth is 85.5%.

For `Cc1cc(C=O)c(C)c2c1[nH]c1ccccc12`, the growth was 75.6% in assay [1]; 95.8% in [10]; 74.3% in assay [3]; 78% in assay [4]; 88.4% in assay [5]; -84.1% (active) in [7]. In addition, the growth was 83.5% in assay [8] and 86.1% in assay [9].
